This passage reports activity, negative = inhibition and AC50 results from PubChem BioAssay AID1851 (National Center for Advancing Translational Sciences (NCATS), 2009).

SMILES strings stand for the structures. Where “and” joins values, the source holds several entries; their conditions need not be identical. Equal entries are not always repeated. Out of some 16,000 compounds screened, about 4,000 (25%) were called active. Not shown: some 26% with an inconclusive outcome. Calls come from the whole dose curve; as a rule, active = well fitted curve in the direction sought with a large enough effect; inconclusive = small, poorly fitted or top-dose-only effect, or effect the other way; inactive = no such curve, though single readings can be large or run the other way. These entries were drawn from the full list.

One may read the AC50 as the concentration at which the activity in the assay is half-maximal.
% is set by controls: 0 for no effect and ±100 for the full control effect.

Cytochrome P450 2C9 (Homo sapiens), sequence (P11712 whole entry, looked up): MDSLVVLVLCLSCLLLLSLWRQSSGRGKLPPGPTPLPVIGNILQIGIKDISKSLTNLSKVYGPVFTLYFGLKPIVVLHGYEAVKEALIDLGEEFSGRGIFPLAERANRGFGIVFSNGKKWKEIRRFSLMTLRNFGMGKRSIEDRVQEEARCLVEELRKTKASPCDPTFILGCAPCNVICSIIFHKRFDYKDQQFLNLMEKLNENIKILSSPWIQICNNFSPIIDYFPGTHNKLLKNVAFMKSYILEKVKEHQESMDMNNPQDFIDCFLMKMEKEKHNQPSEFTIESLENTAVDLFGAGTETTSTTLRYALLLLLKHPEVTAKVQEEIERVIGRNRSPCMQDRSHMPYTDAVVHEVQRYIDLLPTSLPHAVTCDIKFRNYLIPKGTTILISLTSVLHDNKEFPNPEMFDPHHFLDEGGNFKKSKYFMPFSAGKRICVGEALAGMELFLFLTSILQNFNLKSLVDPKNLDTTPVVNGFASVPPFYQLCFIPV

The assay has as its target Cytochrome P450 2C9 (Homo sapiens) (UniProt P11712). The assay is described as follows: Cytochrome panel assay with activity outcomes. The settings on record: recombinant CYP, pro-luciferin dealkylation, luminescence, p450-cyp2c9; series mostly up to 57.1 µM.
Regarding `CN1C(=O)COc2c(C(=O)N[C@@H]3CN4CCC3CC4)cc(Cl)cc21`, the activity, negative = inhibition entry is “inactive”.
Still for that read-out and setting: the value for `O=C(Nc1ccccc1)N1CCC2(CC1)CCN(C(=O)Oc1ccccc1)CC2` was “inactive”; that for `COc1cc(CCN)c(OC)c(OC)c1` was -1.31% [at 11.4 µM] (inactive); that for `C[C@]12CC[C@H](O)C[C@@H]1CC[C@H]1[C@H]2CC[C@]2(C)C(=O)CC[C@@H]12` was “inactive”.
On the same count and under the same terms, the value for `O=C(Cc1ccc(Cl)c(Cl)c1)N1CCCC[C@H]1CN1CCCC1` was “inactive”; that for `C[C@H](N)[C@@H](O)c1ccccc1` was “inactive”.
Turning to `c1ccc2c(c1)[I+]c1ccccc1-2`, the AC50 is 1 µM (active) and 100 nM (active).
On to `Cc1cc(NC(=O)CCC(=O)N2CCC3(CC2)OCCO3)no1`, for which the activity, negative = inhibition entry was “inactive”.
Same read-out and setting: the same measure for `CCN1CCC2(CC1)NC(CO)(CO)CO2`: “inactive”.
In the case of `O=C(Nc1cccc(C(F)(F)F)c1)c1cccn(Cc2ccc3c(c2)OC(F)(F)O3)c1=O`, the AC50 is 3.16 µM (active).
Still for that read-out and setting: the value for `COc1cc(C=C(C#N)C#N)cc(O)c1O` was 2.51 µM (active).
Take `Oc1ccc2c3c1O[C@H]1c4[nH]c5ccccc5c4C[C@]4(O)[C@H](C2)N(CC2CC2)CC[C@@]314`: the AC50 is 25.1 µM (active).
For `CCOC(=O)c1c(NC(=O)C(c2ccccc2)c2ccccc2)sc2c1C1CCN2CC1`, the AC50 was 1.58 µM (active).
Take `C[C@H]1[C@H](NC(=O)/C(=N/OC(C)(C)C(=O)O)c2csc(N)n2)C(=O)N1S(=O)(=O)O` (stereo in doubt): the activity, negative = inhibition result is “inactive”.
Still for that read-out and setting: the same measure for `O=P(O)(O)C(Cl)(Cl)P(=O)(O)O`: “inactive”; for `O=C(O)[C@H]1C[C@@H]1[C@H](NP(=O)(c1ccccc1)c1ccccc1)c1ccccc1`: “inactive”; for `COc1ccc(C(=O)c2c(C)n(CCN3CCOCC3)c3cc(I)ccc23)cc1`: “inactive”.
For the molecule `CCOc1ccc2c(c1)C(C)=CC(C)(C)N2`, the AC50 is 2 µM (active).
Take `Nc1nc(N)c(N=Nc2ccc([As](=O)(O)O)cc2)c(=O)[nH]1`: the activity, negative = inhibition was 3.51% [at 11.4 µM] (inactive).
With `C[C@@]12CC(=O)[C@H]3[C@@H](CCC4=CC(=O)CC[C@]43C)[C@H]1CCC2=O`, the activity, negative = inhibition entry is “inactive”.
Turning to `COC(=O)C[C@](O)(CCCC(C)(C)O)C(=O)O[C@@H]1C(OC)=C[C@]23CCCN2CCc2cc4c(cc2[C@H]13)OCO4`, the activity, negative = inhibition entry was “inactive”.
For the molecule `CSC([N-]/N=C/c1cccc(C)n1)=[S]=[Cu].CS[C@H]([S-])[N-]/N=C/c1cccc(C)n1`, the AC50 was 0.251 µM (active).
For the molecule `c1cc2cc(c1)C[n+]1ccc(c3ccccc31)NCc1ccc(cc1)CNc1cc[n+](c3ccccc13)C2`, the AC50 is 2.51 µM (active).
Turning to `COc1ccc(C(=O)OC2C[C@H]3CC[C@@H](C2)N3C)cc1OC` (some centres undefined), the activity, negative = inhibition entry is “inactive”.
Still for that read-out and setting: the same measure for `NCCCN1CCN(c2ccccc2)CC1`: 3.16% [at 11.4 µM] (inactive); for `CC1(C)N=C(N)N=C(N)N1c1cccc(C(=O)Nc2ccc(S(=O)(=O)F)cc2)c1`: 14.9% [at 11.4 µM] (inactive).
On to `CC(=O)C1=C(O)[C@@H]2[C@@H]3c4c[nH]c5cccc(c45)C[C@@H]3C(C)(C)N2C1=O`, for which the AC50 was 31.6 µM (active).
For the molecule `CC(C)CCn1c(N)c(C(=O)NCc2cccs2)c2nc3ccccc3nc21`, the AC50 was 10 µM (active).
In the case of `C[C@](N)(CCP(=O)(O)O)C(=O)O`, the activity, negative = inhibition result is “inactive”.
Same read-out and setting: the value for `CCN(CC)CCO[C@H]1CC[C@@]2(C)C(=CC[C@@H]3[C@H]2CC[C@]2(C)C(=O)CC[C@H]32)C1` was “inactive”; that for `CCOP(=O)(OCC)C(NC(C)=O)C(Cl)(Cl)Cl` (centres undefined) was “inactive”.
For `CN(N=O)C(=O)N[C@H]1C(O)OC(CO)[C@@H](O)[C@H]1O` (some centres undefined), the activity, negative = inhibition result was “inactive”.
For the molecule `O=C(CNS(=O)(=O)c1ccc(Br)s1)N1CCC2(CC1)OCCO2`, the AC50 was 11.2 µM (active).
Consider `COc1ccc2c(c1)[C@]13CCCC[C@@H]1[C@H](C2)N(C)CC3`, for which the activity, negative = inhibition entry was “inactive”.
The same measure, in the same setting: the value for `Cc1nccc2c1[nH]c1ccccc12` was “inactive”; that for `CC(=O)O[C@H]1CC[C@@]2(C)[C@@H](CC[C@H]3[C@H]2CC(=O)[C@@]2(C)[C@@H]3C[C@H]3CC(C)=CC(=O)[C@H]32)C1` was -10.2% [at 11.4 µM] (inactive).
Same read-out and setting: the same measure for `CCN1C[C@]2(COC)CC[C@H](O)[C@@]34[C@@H]5C[C@H]6[C@@H](OC)[C@H]5[C@](O)(C[C@@H]6OC)[C@@](O)([C@@H](OC)[C@H]23)[C@@H]14`: “inactive”; for `C1C[C@@H]2CN(CCCN3CCOCC3)[C@@H](C1)O2`: -4.7% [at 11.4 µM] (inactive).
With `CCc1ccccc1NC(=S)NC1CC2CCC(C1)N2Cc1ccco1` (centres undefined), the activity, negative = inhibition entry is “inactive”.
With `O=C(NC1CCCCC1)NC1CC2CCC(C1)N2Cc1nnnn1Cc1ccc2c(c1)OCO2` (centres undefined), the AC50 was 14.1 µM (active).
As to `Cc1sc2c(c1C)C(c1ccc(C(C)(C)C)cc1)=NCC(=O)N2CC(=O)Nc1nccs1`, the AC50 was 12.6 µM (active).
Still for that read-out and setting: the same measure for `CCS(=O)(=O)Nc1cccc(C(=C2CCCCC2)c2cnc[nH]2)c1`: 0.631 µM (active).
Take `CNCCc1cnc[nH]1`: the activity, negative = inhibition result was “inactive”.
On the same count and under the same terms, the value for `Cc1sc2ccccc2c1CC1=NCCN1` was “inactive”.
Same read-out and setting: the value for `CP(=O)(O)C1=CCNCC1` was “inactive”; that for `NC(N)=Nc1ccc2[nH]c3c(c2c1)C[C@]1(O)[C@@H]2Cc4ccc(O)c5c4[C@]1(CCN2CC1CC1)[C@@H]3O5` was “inactive”; that for `CN(C)CS/C(N)=N/[C@H](O)C(Cl)(Cl)Cl` was -28.6% [at 11.4 µM] (inactive).
On to `COc1cc2c(cc1OC)[C@]13CC[N@+]4(C)CC5=CCO[C@H]6CC(=O)N2[C@@H]1[C@@H]6[C@@H]5C[C@]34O`, for which the activity, negative = inhibition is -6.22% [at 11.4 µM] (inactive).
The same measure, in the same setting: the same measure for `CCc1ccccc1NC(=O)NC1CC2CCC(C1)N2Cc1cccs1` (centres undefined): “inactive”.
The same measure, in the same setting: the same measure for `CN(C)CCN(C)CCc1ccc(Cl)c(Cl)c1`: “inactive”.
On the same count and under the same terms, the value for `CC[C@H](C)C(=O)O[C@@H]1[C@H](O)[C@@H]2[C@H](CN3C[C@@H](C)CC[C@@H]3[C@@]2(C)O)[C@@H]2C[C@@]34O[C@@]5(O)[C@@H](OC(=O)[C@](C)(O)CC)CC[C@@]3(C)[C@H]5[C@H](OC(C)=O)[C@@H](OC(C)=O)[C@H]4[C@]12O` was “inactive”; that for `Brc1c(NC2=NCCN2)ccc2nccnc12` was “inactive”.
`C=C[C@H]1CN2CC[C@@H]1C[C@H]2[C@@H](O)c1ccnc2ccccc12`: the activity, negative = inhibition result is “inactive”.
On to `C[N+]1(C)C2CC[C@H]1CC(OC(=O)[C@@H](CO)c1ccccc1)C2` (some centres undefined), for which the activity, negative = inhibition was 8.36% [at 11.4 µM] (inactive).
In the case of `Oc1ccc([C@H](O)[C@@H]2CCCCN2)cc1O`, the activity, negative = inhibition is -5.3% [at 11.4 µM] (inactive).
Consider `O[C@@H](c1cc(-c2ccccc2)nc2c1ccc1ccccc12)[C@@H]1CCCCN1`, for which the activity, negative = inhibition is -8.99% [at 11.4 µM] (inactive).
Still for that read-out and setting: the value for `CC(C)CN1CCCC2(CCN(C(=O)c3ccncc3)CC2)C1` was “inactive”; that for `CC(C)c1nccn1Cc1ccc(Cl)cc1Cl` was -23.6% [at 11.4 µM] (inactive).
Consider `O=P(Nc1ccccc1)(Nc1ccccc1)Oc1cccc(Cl)c1`, for which the AC50 is 12.6 µM (active).
For `C[N+]1(C)CCN(c2ccccc2)CC1`, the activity, negative = inhibition entry was “inactive”.
On to `C=CCN1CCC2(C)c3cc(O)ccc3C[C@H]1[C@H]2C`, for which the activity, negative = inhibition entry is “inactive”.
Still for that read-out and setting: the same measure for `CC[C@@H]1CN2CCc3cc(OC)c(OC)cc3[C@H]2C[C@@H]1C[C@@H]1NCCc2cc(O)c(OC)cc21`: “inactive”; for `CCCCn1c(O)c(C=NCCN2CCCCC2)c(=O)[nH]c1=O`: “inactive”.
On to `CC(C)c1ccc(C(c2c(O)c3ccccc3oc2=O)c2c(O)c3ccccc3oc2=O)cc1`, for which the AC50 is 3.16 µM (active).
In the case of `COc1ccc2c(c1OC)CN1CCc3cc4c(cc3[C@H]1C2)OCO4`, the activity, negative = inhibition entry was “inactive”.
Still for that read-out and setting: the same measure for `CC(C)C(=O)CP(=O)(O)O`: 13.2% [at 11.4 µM] (inactive); for `CC1=C2C(=O)[C@@H]3[C@@H](CC=C4C[C@@H](O)CC[C@@]43C)[C@H]2CC[C@@]12O[C@H]1C[C@H](C)CN[C@H]1[C@@H]2C`: -3.17% [at 11.4 µM] (inactive).
With `CC(C)c1ccc2c(c1)c(SC(C)(C)C)c(CC(C)(C)C(=O)O)n2Cc1ccc(Cl)cc1`, the AC50 was 6.31 µM (active).
As to `NS(=O)(=O)c1cc([C@@]2(O)NC(=O)c3ccccc32)ccc1Cl`, the activity, negative = inhibition result is “inactive”.
As to `C[N+]1(C)CCO[C@](O)(c2ccc(-c3ccc([C@]4(O)C[N+](C)(C)CCO4)cc3)cc2)C1`, the activity, negative = inhibition was 10.5% [at 25.6 µM] (inactive).
Regarding `CC(C)(C)NC[C@H](O)c1ccccc1Cl`, the activity, negative = inhibition result was “inactive”.
On to `Oc1ccc2c3c1O[C@H]1c4[nH]c5c(c4C[C@@]4(O)[C@@H](C2)N(CC2CC2)CC[C@]314)C[C@]1(O)[C@H]2Cc3ccc(O)c4c3[C@@]1(CCN2CC1CC1)[C@@H]5O4`, for which the activity, negative = inhibition entry is “inactive”.
Turning to `c1cc(CCN2CCCCC2)ccn1`, the activity, negative = inhibition is 3.53% [at 11.4 µM] (inactive).
`CC[C@H]1C(=O)OC[C@H]1Cc1cncn1C`: the activity, negative = inhibition is -29.2% [at 11.4 µM] (inactive).
Take `CC[C@H](Oc1ccc(Cl)cc1)C(=O)OC1C[C@H]2CC[C@@H](C1)N2C` (some centres undefined): the AC50 was 0.1 µM (active).
For the molecule `CN(C)CCCNc1c2c(nc3ccc(Cl)cc13)CCCC2`, the activity, negative = inhibition is 6.4% [at 11.4 µM] (inactive).
The same measure, in the same setting: the same measure for `CC(C)(C)C(=O)CP(=O)(O)O`: 9.42% [at 11.4 µM] (inactive).
Same read-out and setting: the same measure for `NCC[C@H](O)C(=O)N[C@H]1C[C@@H](N)[C@@H](O[C@H]2O[C@@H](CN)[C@@H](O)[C@@H](O)[C@@H]2N)[C@@H](O[C@H]2O[C@@H](CO)[C@@H](O)[C@@H]2O)[C@@H]1O`: “inactive”; for `O=c1[nH]oc2c1CCNC2`: “inactive”; for `CO[C@H]1[C@H](O)[C@H](O[C@@H]2[C@H](Oc3cccc4c(O)c5c(=O)oc6ccc(C)c7c(=O)oc(c34)c5c67)O[C@@H](C)[C@H](O)[C@H]2O)O[C@@H](C)[C@@H]1O`: -7.14% [at 11.4 µM] (inactive).
The same measure, in the same setting: the same measure for `c1ccc(N2CC[C@@]3(CCCNC3)C2)cc1`: “inactive”.
Regarding `Cc1ccc(N(C)C(=O)Oc2cccc3ccc(C)nc23)cc1`, the AC50 was 11.2 µM (active).
In the case of `c1ccc(C2CC2)c(OCC2=NCCN2)c1`, the activity, negative = inhibition result is “inactive”.
Consider `C[C@@H]1Cc2cc3c(cc2C(c2ccc(N)cc2)=NN1)OCO3`, for which the AC50 is 25.1 µM (active).
As to `CN(C(=O)Cc1ccc(Cl)c(Cl)c1)[C@@H](CN1CCCC1)c1cccc(OCC(=O)O)c1`, the activity, negative = inhibition entry was “inactive”.
Turning to `N#CCCN`, the activity, negative = inhibition result is “inactive”.
Take `CC[C@@H](CO)NC(=O)[C@H]1C=C2c3cccc4c3c(cn4C)C[C@H]2N(C)C1`: the activity, negative = inhibition entry is “inactive”.
On the same count and under the same terms, the same measure for `Cn1cccc1CNCCc1ccccc1`: “inactive”; for `CCN(CC)C(=O)N[C@@H]1C[C@H]2c3cccc4[nH]cc(c34)C[C@@H]2N(C)C1`: “inactive”.
